D2 PAM-1 – Beta-Arrestin HTS for Positive Allosteric Modulators of the Human D2 Dopamine Receptor: Potentiators | hit rate 0.23% among 360,000 | DiscoveRx D2 beta-arrestin cells, luminescence, 90 min; 100% = 57 uM dopamine signal | D(2) dopamine receptor (Homo sapiens), P14416 | potentiation, % (test concentration not listed); in the data active means potentiation above about 50%; inconclusive means mostly about 30% to 49%
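D2 cells co-treated with compound plus 50 nM dopamine (EC20) for 90 min at 37 deg C to detect potentiation. Beta-arrestin recruitment was read as enzyme-fragment luminescence after 1 h at ambient temperature. Full response was set by 57 uM dopamine.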
Anesthetic bind – qHTS Assay for Identification of Novel General Anesthetics. apoferritin/1-aminoanthracene competitive binding, fluorescence. Ferritin light chain (Equus caballus), P02791. Potency, µM (series often up to 77.5 µM), without a hit: at the top dose activity change, negative = displacement, most hits filed as inhibitors. hit rate 0.074% among 350,000; further: potency means the concentration at half of the fitted maximal effect; on the % scale 0 is the no-effect control and ±100 the full control effect; nearly all actives have a fitted effect of over 20% in size
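Horse-spleen apoferritin (10 uM) in 50% saturated 1-aminoanthracene in PBS was incubated 10 min at room temperature with compound. Fluorescence (ex 380, em 535 nm) was normalized to free and bound 1-AMA, with concentration-response fitted by a four-parameter Hill equation.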
D2 ag-1 – Beta-Arrestin HTS for Positive Allosteric Modulators of the Human D2 Dopamine Receptor: Agonists; hit rate 0.084% among 360,000; DiscoveRx PathHunter D2 beta-arrestin, luminescence, 90 min; 100% = 57 uM dopamine signal; activation, % (no concentration beside the values); AID 624465, 2012; D(2) dopamine receptor (Homo sapiens), P14416; in the data active means activation above about 40%; inconclusive means between about 15% and that limit
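DiscoveRx PathHunter D2 beta-arrestin cells (2,100/well) attached overnight, then compound-stimulated 90 min at 37 C in HBSS/10 mM HEPES/0.1% Tween-20 buffer; beta-galactosidase complementation read by luminescence after 1 h at ambient temperature. Dopamine 57 uM final (EC100) as control.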
D2 ag-2 – HTS Assay for Allosteric Agonists of the Human D2 Dopamine Receptor: Primary Screen for Agonists; hit rate 0.53% among 340,000; D(2) dopamine receptor (Homo sapiens), P14416; HEK293 T-REx D2 cells, calcium flux agonist mode; activation, % at 2 µM;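 active means activation over 3 SD above normal in the single-dose calcium agonist read, cut at about 30% in these data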; further: 0% is about no effect
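Agonism scored from kinetic calcium signal (1 read/sec, 180 s) following compound pin transfer, after a 10 s baseline. Cells: HEK293 Trex line expressing inducible D2 receptor coupled to calcium, dye-loaded after overnight culture at 30 C.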
D2 antagonist – HTS Assay for Allosteric Antagonists of the Human D2 Dopamine Receptor: Primary Screen for Antagonists. inhibition, % at 10 µM. AID 485344, 2010. HEK293 TREx D2 cells, calcium flux, dopamine EC80. hit rate 2% among 340,000; in the data active means inhibition above about 30%; inactive means below that, where a call was filed; further: 0% is about no effect
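Measurement of antagonist activity uses fluorescent calcium dye in inducible HEK293 T-REx D2 cells: 10 s baseline, compound addition with 180 s read, EC80 dopamine addition with a further 180 s read.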
D2 PAM-2 – HTS Assay for Positive Allosteric Modulators of the Human D2 Dopamine Receptor: Primary Screen for Potentiators; D(2) dopamine receptor (Homo sapiens), P14416; HEK293 T-REx D2, calcium flux, EC20 dopamine potentiation; potentiation, % at 10 µM; hit rate 0.34% among 340,000; AID 485347, 2010;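 active means potentiation over 3 SD above the plate norm, cut at about 30% in these data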; further: 0% is about no effect
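Using a no-wash calcium dye in inducible, force-coupled HEK293 Trex cells expressing D2, we tracked fluorescence each second for 180 s after compound, then for 180 s after EC20 dopamine to detect augmented signalling.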
D3 arrestin ag – qHTS of D3 Dopamine Receptor Agonist: D3 Dopamine Receptor B-arrestin Agonist Confirmatory Assay. hit rate 4% among 2,300. Potency, µM (series often up to 76.9 µM), for inactives: top-dose activation, most hits filed as activators. DiscoveRx D3 beta-arrestin cells, luminescence, 90 min. shares compounds with D2 ag-2;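 further: potency means the concentration at half of the fitted maximal effect; 100% = dopamine control response; nearly all actives have a fitted effect of over 70% in size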
Target sequence (P35462 whole entry, looked up): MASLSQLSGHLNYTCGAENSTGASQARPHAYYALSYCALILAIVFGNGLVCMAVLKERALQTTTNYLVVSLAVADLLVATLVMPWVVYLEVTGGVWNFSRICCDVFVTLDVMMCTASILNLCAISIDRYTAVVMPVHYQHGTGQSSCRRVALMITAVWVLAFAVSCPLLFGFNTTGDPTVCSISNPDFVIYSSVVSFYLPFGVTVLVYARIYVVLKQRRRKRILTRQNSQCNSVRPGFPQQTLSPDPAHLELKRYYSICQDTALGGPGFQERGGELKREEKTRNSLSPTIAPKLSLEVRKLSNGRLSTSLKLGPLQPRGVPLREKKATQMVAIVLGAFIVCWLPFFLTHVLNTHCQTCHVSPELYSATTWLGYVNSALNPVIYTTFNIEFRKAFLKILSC
D2 ag-3 – qHTS of D3 Dopamine Receptor Agonist: D2 Dopamine Receptor B-arrestin Agonist Counterscreen. shares compounds with D2 ag-2. DiscoveRx PathHunter D2 beta-arrestin, luminescence, 90 min; response scale: percent relative to full dopamine signal. Potency, µM (highest dose often 76.9 µM), for inactives: at the highest dose activation, hits mostly activators. hit rate 5.9% among 2,300. AID 720507, 2013; further: potency means the concentration at half of the fitted maximal effect; % of control where 0% means no effect; nearly all actives have a fitted effect of over 70% in size
Starred values were filed as active, the others as inactive; [ ] = dose if it differs, or a comment. Only some compounds are listed: those with a hit (about 2.5% of all), similar ones and a draw of the others. Unless noted, the call rests on the fitted dose curve; in most records, active means well fitted curve in the direction sought with a large enough effect; inconclusive means small, poorly fitted or top-dose-only effect, or another doubt; inactive means no such curve, though single readings can be large; an effect the other way counts as inactive or inconclusive.

How did COc1cccc(N2CN(CCc3ccccc3)CNC2=S)c1 do in these assays?
D2 PAM-1: -2.7; Anesthetic bind: -7.4%; D2 ag-1: -2.8; D2 ag-2: 37.5*; D2 antagonist: 23.7; D2 PAM-2: -6.2; D3 arrestin ag: -6.0%; D2 ag-3: -0.4%

Results for COc1ccc(CNC(=O)Nc2cc(C)ccc2C)cc1 ?
D2 PAM-1: -8.4; Anesthetic bind: -4.2%; D2 ag-1: -4.7; D2 ag-2: 1.4; D2 antagonist: 5.3; D2 PAM-2: -7.8

What do the screens show for `O=C(Cc1ccccc1)N1O[C@H]2C=C[C@@H]1CC2`?
D2 ag-1: -2.5

What do the screens show for `CCOc1ncccc1C(=O)OCc1ccc(C(=O)OC)cc1`?
D2 PAM-1: -3.6; Anesthetic bind: -9.7%; D2 ag-1: 3.2; D2 ag-2: 2.1; D2 antagonist: -10.4; D2 PAM-2: 12.3

How did COC(=O)c1ccc(N/C=C/C(=O)c2ccccc2)cc1 do in these assays?
D2 PAM-1: 1.0; Anesthetic bind: -3.5%; D2 ag-1: -2.4; D2 ag-2: -0.1; D2 antagonist: 17.9; D2 PAM-2: 12.1; D3 arrestin ag: -5.5%; D2 ag-3: -3.9%

What do the screens show for `Cc1cc(C)cc(OCC(O)CN2CCN(C(=O)c3ccco3)CC2)c1` (stereo unspecified)?
D2 PAM-1: -17.3; Anesthetic bind: 2.8%; D2 ag-1: 10.2; D2 ag-2: 61.4*; D2 antagonist: 34.6*; D2 PAM-2: -26.8; D3 arrestin ag: 21.0%; D2 ag-3: 20.0%

How did CCC(CC)C(=O)NCc1ccc2c(c1)cc(C)n2C do in these assays?
D2 PAM-1: 19.1; Anesthetic bind: -10.2%; D2 ag-1: -3.4; D2 ag-2: -0.2; D2 antagonist: -1.3; D2 PAM-2: 0.6

How did CCOC(=O)c1c[nH]c2ccc3ccccc3c2c1=O do in these assays?
D2 PAM-1: 16.4; Anesthetic bind: -1.4%; D2 ag-1: 1.0; D2 ag-2: 5.8; D2 antagonist: -6.5; D2 PAM-2: -5.9

What do the screens show for `COc1ccc(NC(=O)CCN2CCN(c3ccc(F)cc3)CC2)cc1`?
D2 PAM-1: -14.8; Anesthetic bind: -4.6%; D2 ag-1: 1.9; D2 ag-2: 64.7*; D2 antagonist: 76.8*; D2 PAM-2: -29.2; D3 arrestin ag: 11.7%; D2 ag-3: 7.7%

What do the screens show for `CCOC(=O)C(C)Sc1nnc2n1C(C)(C)Cc1ccccc1-2` (stereo unspecified)?
D2 PAM-1: 2.0; Anesthetic bind: -7.2%; D2 ag-1: 3.3; D2 ag-2: -0.1; D2 antagonist: -1.8; D2 PAM-2: -10.9
